Screening data: PubChem BioAssay, several laboratories
PriA SSB inh – inhibitors of Klebsiella pneumoniae PriA binding to SSB C-terminal tail. AlphaScreen SSBct-PriA binding, biotinylated peptide. inhibition, % at 33 µM. actives 0.6% (n = 430,000). AID 1272365; in the data active = inhibition mostly above about 37%, no sharp cut-off; inactive = mostly below about 20%;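 note: plate controls were negative control peptide for no effect and reference peptide for full effect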
PrPC TRFRET – inhibitors of human cell surface prion protein PrPC. inhibition, % at 13.8 µM. P04156. actives 0.43% (n = 370,000). TR-FRET read-out; in the data active = inhibition above about 24%; note: 0% = median of the test wells and 100% = reference compound wells
3CLpro inhibitor – SARS-CoV 3CLpro protease inhibition; P0C6X7; recombinant SARS-CoV 3CLpro, quenched FRET peptide cleavage; inhibition, % at 6 µM; actives 0.14% (n = 290,000); AID 1706; in the data active = inhibition above about 12%
PrP UTR inh – suppresses PrP 5' UTR mRNA reporter expression | AID 488862 | actives 0.35% (n = 340,000) | cell-based PrP 5' UTR mRNA reporter, plate reader | inhibition, % (concentration not given with the values); in the data active = inhibition above about 52%; note: 0 = median of the neutral control wells
PfHsp40 yeast – compounds rescuing yeast from Plasmodium falciparum HSP40 toxicity. growth rescue, % at 12.5 µM. actives 0.68% (n = 340,000). AID 504582. S. cerevisiae expressing PfHsp40, growth rescue, ATP luminescence; in the data active = growth rescue above about 28%, passing the limit was not always enough;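 note: yeast W303a lacking pdr1 and pdr3 grown in galactose medium; growth measured after three days at 30 °C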
Vc quorum ag – inducers of Vibrio cholerae quorum light production without autoinducers | actives 0.16% (n = 350,000) | activation, % at 18.7 µM | V. cholerae BH1578 lux reporter, luminescence, 6 h | AID 588436; in the data active = activation mostly above about 9.7%, no sharp cut-off
An asterisk follows results filed as active; i = inactive; . = no result given; ! = not confirmed by another sample. Compounds with a hit are over-represented: about 1.6% of the library has one in this group of screens.

SMILES	PriA SSB inh	PrPC TRFRET	3CLpro inhibitor	PrP UTR inh	PfHsp40 yeast	Vc quorum ag
Cc1nnc(SCSc2nnc(C)s2)s1	-8.5	-1.6	-1.2	-22.5	-1.1	i
Cc1noc(C)c1COc1ccc(C(=O)OC(C)C(=O)Nc2ccc(N3CCOCC3)cc2)cc1 (configuration not stated)	-2.2	0.8	6.3	-6.6	67.1*	-0.6
O=C(Nc1ccccc1)OC1CCCC(NS(=O)(=O)Cc2ccccc2)C1 (configuration not stated)	0.0	.	.	.	.	.
COc1cccc(CNC(=O)CSc2nc3c(oc4ccccc43)c(=O)n2CC2CCCO2)c1 (configuration not stated)	-19.6	0.3	.	-13.4	0.9	-0.3
CCc1nc2c(sc3cccc(F)c32)c(=O)n1CC(=O)NCc1ccc(C)cc1	5.0	.	.	.	.	.
O=C(O)CN1C(=O)/C(=C\c2ccccc2OCc2ccc(Cl)cc2Cl)SC1=S	9.7	2.2	-1.1	14.9	52.5*	-0.4
CC(=O)Oc1cc2cccc(OC(C)=O)c(=O)c2c(OC(C)=O)c1OC(C)=O	4.8	.	-1.5	-18.9	158.1*	-0.5
CCc1cc2cccc(C)c2nc1SCC(=O)NC1CCCC1	-11.8	4.9	7.4	-19.8	0.0	i
COc1ccccc1NC(=O)Cn1ncn2c(C)c(C(=O)NCc3ccc(F)cc3)c(C)c2c1=O	-7.0	.	.	.	.	.
CCOC(=O)c1c(C)n(Cc2ccccc2)c2ccc(OCC(O)Cn3nc(C)cc3C)cc12 (configuration not stated)	24.6	5.3	0.5	-15.0	6.3	-0.3
O=C1c2cccc3cccc(c23)C(=O)N1CCN1CCN(C(=O)C2(S(=O)(=O)c3ccccc3)CC2)CC1	-12.0	.	.	.	.	.
Cc1c(NC(=O)c2sc3cc(F)ccc3c2Cl)c(=O)n(-c2ccccc2)n1C	0.0	.	.	.	.	.
COC(=O)c1cnc(NNC(=O)c2ccc([N+](=O)[O-])cc2)nc1C(F)(F)F	-11.8	-29.0	-0.5	-17.3	63.0*	-0.3
C#CCOCCOCCOCCNc1nc(N2CCN(C(=O)CCCCCCCCCCNC(=O)[C@H](CCCCN)n3cc(C[C@@H](C)CC)nn3)CC2)nc(N2CCN(C(=O)CCCCCCCCCCNC(=O)[C@H](CCCN=C(N)N)n3cc(C[C@@H](C)CC)nn3)CC2)n1	7.0	.	.	6.6	25.6*	i
COc1ccc2cnn(-c3ccccc3C)c(=O)c2c1OC	-11.2	-5.0	0.8	-9.8	136.0*	0.6
Cc1cc(=O)[nH]c(N/N=C/c2ccccn2)n1	.	17.5	6.8	14.7	-0.8	-0.2
COc1cccc(C(=O)N2CCN(CCn3ccnc3-c3ccccc3)CC2)c1OC	-5.0	.	.	.	.	.
CC1Cc2ccccc2N1C(=S)NC(=O)c1cccc(Br)c1 (configuration not stated)	14.8	3.8	-1.6	7.8	145.8*	-3.3
O=C(/C=C/c1ccccc1)NC(=S)NNC(=O)c1cnccn1	83.2*	3.1	-3.0	15.3	16.2	i
O=C(CSc1ccc(-c2ccccn2)nn1)Nc1nccs1	-13.0	-1.0	3.8	-52.7	1.0	-0.6
CCOC(=O)N1CCN(C(=O)C2CCN(C(=O)c3ccccc3C)CC2)CC1	8.4	1.8	.	-2.4	703.5*	-3.2
COc1ccc(-c2nc(C#N)c(N3CCCC3)o2)cc1	23.0	.	.	.	.	.
CNC(=O)C1CC(=O)NC(=NN=C(C)c2cccs2)S1 (configuration not stated)	11.4	.	.	.	.	.
CCCCCc1cc(OC)cc2c1C(=O)OC(C)(C)O2	-60.9	-4.3	.	3.3	72.4*	-1.9
COc1ccc2sc(-c3ccccc3OC)c(C#Cc3cncn3C)c2c1	-2.8	-18.2	.	-3.5	5.3	i
SMILES	PriA SSB inh	PrPC TRFRET	3CLpro inhibitor	PrP UTR inh	PfHsp40 yeast	Vc quorum ag
Cc1ccccc1N1CCN(C(=O)c2ccc(Cl)cc2Cl)CC1	-4.0	.	.	.	.	.
Oc1ccccc1/C=C/c1ccc2ccccc2n1	4.0	.	.	.	.	.
C[C@]12CCC(=O)C[C@@H]1CC[C@@H]1[C@@H]2CC[C@]2(C)[C@@H](O)CC[C@@H]12	1.8	4.8	.	-12.0	-0.5	-0.3
Cc1ccc(S(=O)(=O)N=C(Nc2ccccc2I)c2ccccc2)cc1	-4.0	.	.	.	.	.
OCCNc1nc(Nc2ccccc2)nc2ccccc12	-5.4	5.9	-0.4	-24.4	1.1	16.7*
COc1ccc(C(CNC(=O)Cc2cc(OC)c(OC)c(OC)c2)N2CCCC2)cc1 (configuration not stated)	4.0	-5.4	-3.7	-25.2	1.3	-0.3
O=S(=O)(C1CCCCC1)C1CN(S(=O)(=O)c2ccc(OC(F)(F)F)cc2)C1	-17.0	.	.	.	.	.
COc1ccc(CN(C)c2ncnc(N)n2)cc1	2.4	0.8	-0.7	-17.5	-0.1	16.7*
CC(=O)Nc1cccc(NC(C)=O)n1	-13.9	6.7	2.9	-8.1	0.0	i
Cc1ccc(NS(=O)(=O)c2ccc(C(=O)N3CCCC(C(F)(F)F)C3)cc2)cc1 (configuration not stated)	-0.4	-3.9	.	-24.4	50.7*	-0.8
N#Cc1nc(-c2ccccc2Cl)oc1N1CCCCC1	48.2*	9.8	3.5	-24.9	5.6	3.2
O=c1c(Br)ccc(Br)cc1Br	3.4	87.5*	.	-17.9	76.7*	i
C=CCNC(=O)c1n[nH]c2c1CC(C(C)(C)CC)CC2 (configuration not stated)	2.1	5.5	.	-3.0	96.2*	-0.6
CC(=NNC(=S)NCCc1ccccc1)c1cccs1	7.9	.	.	.	.	.
Cc1ccc(NC(=O)Cc2noc3ccccc23)cc1	-0.4	1.3	-1.2	-76.0	0.2	-0.7
O=C(Nc1nnc(-c2ccc(Cl)s2)o1)C1CC(=O)N(c2ccccc2)C1 (configuration not stated)	3.0	.	.	.	.	.
CC(=O)NC1C(OCc2ccccc2)OC(CO)C(O)C1OC(=O)c1ccccc1 (configuration not stated)	1.0	.	.	.	.	.
O=C(NC(=S)N1CCc2ccccc21)c1ccc(Br)o1	8.0	-0.6	1.9	-18.0	35.9*	i
O=C(CCCS(=O)(=O)c1ccccc1)Nc1nnc(-c2ccc(C(F)(F)F)cc2)o1	-3.0	.	.	.	.	.
O=C(O)c1cc(Br)ccn1	99.7*	4.8	-0.8	-26.5	-0.2	-0.2
O=C(COC(=O)c1cnc(Cl)c(Cl)c1)NCCC1=CCCCC1	-2.0	5.7	2.9	-1.3	30.4*	-0.9
CCOC(=O)c1sc(-c2ccc(C(F)(F)F)cc2)nc1O	-8.5	-12.4	1.1	-68.6	132.4*	-0.4
CC(C)(C)c1ccc(S(=O)(=O)Nc2ccc3c(c2)OCO3)cc1	-10.0	.	.	.	.	.
CCc1nnc(NC(=O)c2ccc(-c3cc(Cl)ccc3Cl)o2)s1	-16.0	.	.	.	.	.
Oc1c(Cl)cc(Cl)cc1C=Nc1nccs1	55.7*	.	.	.	.	.
SMILES	PriA SSB inh	PrPC TRFRET	3CLpro inhibitor	PrP UTR inh	PfHsp40 yeast	Vc quorum ag
O=C(CN1CC(=O)Oc2ccccc21)OCC(=O)c1ccc(Cl)cc1	52.6	.	.	.	.	.
CC(C)(C)c1ccc(-c2nc(C#N)c(N3CCCCC3)o2)cc1	72.8*	.	.	.	.	.
CCOC(=O)N1CCC(NC(=O)C2COCC(=O)N2Cc2cccs2)CC1 (configuration not stated)	-10.0	.	.	.	.	.
CCOc1ccccc1/C=N\NC(=O)CCn1c2ccccc2c2ccccc21	-16.0	.	.	.	.	.
CC(=O)c1c(C)[nH]c(C(=O)COc2cc(C)ccc2C(C)C)c1C	-3.6	26.2*	1.7	-2.6	-0.6	-0.6
O=C1CC(Sc2nnc(-c3ccccc3)o2)C(=O)N1c1ccccc1 (configuration not stated)	-9.6	5.8	-0.8	-22.1	-0.1	i
COc1ccc(CCNC(=O)CSc2ncnc3sc(-c4ccccc4)cc23)cc1OC	-19.0	.	.	.	.	.
O=C(COc1ccc(F)cc1)Nc1nnc(Cc2ccc3c(c2)OCO3)o1	-26.0	.	.	.	.	.
O=C(CSc1nccn1-c1cccc(Cl)c1)N1CCc2ccccc21	44.0*	.	.	.	.	.
CC(C)Oc1ccccc1C1CC(=O)Nc2cc3c(cc21)OCCO3 (configuration not stated)	17.9	13.9	7.6	60.8*	0.0	-0.3
Cc1nc(Sc2ccccc2)c(C#N)c(C)c1[N+](=O)[O-]	6.9	5.1	4.1	-21.5	26.7*	-1.6
O=C(Nc1ccccc1)c1sccc1Oc1ccc([N+](=O)[O-])cc1F	43.9*	-5.8	5.2	-13.4	3.3	-0.3
O=C(Nc1ccccc1Cc1nc(C2CC2)no1)c1ccc(C(F)(F)F)nc1	-20.0	.	.	.	.	.
CCOc1ccc(CCNC(=O)c2c(C)noc2C)cc1OCC	-5.7	-4.5	.	-18.5	43.1*	0.1
CCCn1nnnc1NCc1c(Cl)cccc1Cl	-7.1	2.1	5.7	-13.8	-0.6	i
Cc1nn(-c2ccccc2)c(N)c1N=Nc1cccc(S(=O)(=O)N2CCOCC2)c1	47.0*!	-4.2	8.2	-30.2	1.1	-0.4
